Screens as filed in PubChem.
This excerpt belongs to a sample that is enriched for hits.
Tb PFK inh-1: qHTS Assay to Find Inhibitors of T. brucei phosphofructokinase; T. brucei PFK, ADP-Glo luminescence; Potency, µM (titrated, usually from 57.5 µM), inactives show top-dose activity, negative = inhibition, actives largely listed as inhibitors; 330,000 compounds, 0.17% hits; AID 485367, 2010;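 further: potency means the concentration at half of the fitted maximal effect; 0% = uninhibited 1x PFK enzyme wells and -100% = no-enzyme wells; nearly all actives have a fitted effect of over 60% in size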
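1.25 nM PFK with 0.5 mM F6P and 0.1 mM ATP in 0.1 M TEA pH 8.0, 5 mM MgCl2, incubated 45 min at room temperature; ADP measured by ADP-Glo luminescence; compounds titrated up to 57 uM.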
Pin1 inhibitor: qHTS Assay to Find Inhibitors of Pin1; 390,000 compounds, 0.009% hits; Peptidyl-prolyl cis-trans isomerase NIMA-interacting 1 (Homo sapiens), Q13526; Pin1 FP peptide displacement, HiFluor488, 10 min; Potency, µM (series often up to 115 µM), without a hit: top-dose activity, negative = inhibition, usual class: inhibitors; active means well fitted inhibition curve with a large enough effect in the polarisation, with a control signal flat, not every such curve was filed as active; inconclusive means small, poorly fitted or top-dose-only effect, or effect the other way, or a change in a side signal; inactive means no such curve, though single readings can be large or run the other way; the % refers to the polarisation; further: potency means the concentration at half of the fitted maximal effect; on the % scale 0 is the no-effect control and ±100 the full control effect
Target sequence (Q13526 whole entry, looked up): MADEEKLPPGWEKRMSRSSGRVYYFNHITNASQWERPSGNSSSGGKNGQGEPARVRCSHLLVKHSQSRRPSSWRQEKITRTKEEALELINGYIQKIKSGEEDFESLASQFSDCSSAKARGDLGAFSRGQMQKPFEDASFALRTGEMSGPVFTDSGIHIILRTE
Tb PGK inh: qHTS Assay to Find Inhibitors of Phosphoglycerate Kinase | PGK/GAPDH coupled, Kinase-Glo luminescence, 60 min | Potency, µM (highest dose often 57.5 µM), for the others: at the top dose activity change, negative = inhibition, actives largely listed as inhibitors | 380,000 compounds, 0.043% hits | Phosphoglycerate kinase, glycosomal (Trypanosoma brucei brucei), P07378 | AID 602233, 2012; further: potency means the concentration at half of the fitted maximal effect; on the % scale 0 is the no-effect control and ±100 the full control effect; nearly all actives have a fitted effect of over 60% in size
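Luminescent ATP detection (Kinase-Glo Plus) follows a 60-minute room-temperature incubation, with wells lacking PGK as controls. Buffer: 100 mM TEA (pH 7.6), 5 mM MgCl2, 0.01% Tween-20. Coupling enzyme GAPDH (100 nM final) supplies unstable 1,3-BPG in-well.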
PI5P4K alpha inh: qHTS for Inhibitors of phosphatidylinositol 5-phosphate 4-kinase (PI5P4K). AID 652105, 2013. max response, %. 330,000 compounds, 1.2% hits. PI5P4Kalpha enzyme, ADP-Glo luminescence, 60 min; active compounds read low. Phosphatidylinositol 5-phosphate 4-kinase type-2 alpha (Homo sapiens), P48426; active means max response of -50% or lower; inconclusive means between -30% and -50%; inactive means -30% or higher; further: value at the top dose of about 77 µM; on the % scale 0 is the no-effect control and ±100 the full control effect
Target sequence (P48426 whole entry, looked up): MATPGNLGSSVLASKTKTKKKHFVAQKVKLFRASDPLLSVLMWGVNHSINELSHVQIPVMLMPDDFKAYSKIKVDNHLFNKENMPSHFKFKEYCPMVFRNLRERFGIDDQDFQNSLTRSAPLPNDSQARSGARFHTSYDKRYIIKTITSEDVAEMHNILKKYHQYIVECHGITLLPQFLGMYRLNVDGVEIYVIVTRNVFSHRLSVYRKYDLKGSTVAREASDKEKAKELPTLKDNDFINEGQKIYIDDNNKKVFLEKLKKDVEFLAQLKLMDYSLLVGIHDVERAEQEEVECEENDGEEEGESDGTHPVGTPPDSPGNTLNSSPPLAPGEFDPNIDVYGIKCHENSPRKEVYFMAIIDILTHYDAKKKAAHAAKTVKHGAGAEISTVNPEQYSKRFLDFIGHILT
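Controls without substrate or without enzyme flank wells where PI5P4Kalpha converts substrate using 5 microM ATP (final). Incubation lasts 60 minutes at room temperature; ADP formed is read by ADP-Glo luminescence.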
PI4K2A inh: qHTS for small molecular inhibitors of PI4K2A; Phosphatidylinositol 4-kinase type 2-alpha (Homo sapiens), Q9BTU6; activity change, negative = inhibition, % at 76.9 µM; 420,000 compounds, 0.13% hits; purified PI4K2A, ADP-Glo luminescence, 1 h; active compounds read low; in the data active means activity change below about -50%; inconclusive means mostly about -30% to -49%;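 further: -100% = wells without enzyme as full effect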
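Compounds are screened against recombinant PI4K2A using PI as substrate and ATP, the latter dispensed at 300 microM. Reactions run one hour at ambient temperature before ADP-Glo detection; full inhibition defined by wells lacking enzyme.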
Tb PFK KinaseGlo: Tb PFK orthogonal confirmatory assay using ATP depletion (Kinase-Glo Plus) as an alternative measure of Tb PFK activity: Hit Validation; shares compounds with Tb PFK inh-1; Tb PFK enzyme, ATP depletion, Kinase-Glo Plus luminescence; Potency, µM (highest dose often 57.5 µM), for inactives: top-dose inhibition; 1,100 compounds, 47% hits; AID 504636, 2011; calls by dose curve; further: potency means the concentration at half of the fitted maximal effect; nearly all actives have a fitted effect of over 60% in size
Tb PFK inh-2: Inhibitors of T. brucei phosphofructokinase: Hit Validation. shares compounds with Tb PFK inh-1. purified T. brucei PFK, ADP-Glo luminescence, 45 min. Potency, µM (series often up to 57.5 µM), inactives show top-dose activity change, negative = inhibition, actives largely listed as inhibitors. 1,100 compounds, 41% hits. AID 504637, 2011;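 further: potency means the concentration at half of the fitted maximal effect; plate controls were full PFK enzyme control for no effect and no enzyme control for full effect; nearly all actives have a fitted effect of over 60% in size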
Active calls of the source: *; i = inactive; ? = inconclusive; · = no result shown. Unless noted, the call rests on the fitted dose curve; in most records, active means well fitted curve in the direction sought with a large enough effect; inconclusive means small, poorly fitted or top-dose-only effect, or another doubt; inactive means no such curve, though single readings can be large; an effect the other way counts as inactive or inconclusive.

SMILES	Tb PFK inh-1	Pin1 inhibitor	Tb PGK inh	PI5P4K alpha inh	PI4K2A inh	Tb PFK KinaseGlo	Tb PFK inh-2
O=c1oc2ccccc2c(O)c1[C@H]1c2ccc(O)cc2Oc2c1c(=O)oc1ccccc21	?	1%	-8%	-9	3	-26%	?
Cc1ccc(NC(=O)c2ccc3snnc3c2)cc1	1%	?	-7%	7	1	·	·
COc1ccc2o/c(=N/NC(=O)c3cccs3)c(C(N)=O)cc2c1	?	?	-11%	-6	-8	-31%	?
CNCc1ccccc1Sc1cc(O)ccc1O	?	?	-6%	?	-9	3.4µM*	8.5µM*
CCC(OC(C)=O)C(CC(C)NC)(c1ccccc1)c1ccccc1 (stereo not drawn)	·	·	·	·	i	·	·
CCn1c(C)nc2cc(C(=O)N/N=C/c3ccc(O)c(O)c3O)ccc21	?	?	-12%	-74*	-10	?	?
Cc1nc(CCl)cc(=O)[nH]1	1%	15%	-8%	-7	4	·	·
Cc1cccc(N2CCN(C(=O)Cn3sc4nc(C)cc(C)c4c3=O)CC2C)c1 (stereo not drawn)	15µM*	17%	-8%	-55*	-4	2%	-6%
CC(C)=CCN1CC[C@@]2(C)c3cc(O)ccc3C[C@@H]1[C@@H]2C	·	·	·	·	i	·	·
CCc1ccccc1NC(=O)c1cccn(Cc2ccccc2F)c1=O	·	0%	11%	·	-3	·	·
O=C(COc1ccc([N+](=O)[O-])cc1)Nc1ccncc1	?	-1%	7%	-5	-1	?	?
C=CCN1C(=O)NC(=O)/C(=C/c2cccn2C)C1=O	-6%	-2%	i	?	-23	·	·
COP(=O)(OC)c1nc(-c2cccc3ccccc23)oc1NCCc1ccccc1	-1%	?	-5%	25	0	·	·
CCOc1ccc(CN(CCc2ccc3c(c2)OCO3)Cc2cccc(OC)c2)cc1	·	-4%	i	·	0	·	·
CCNc1nc(NCC)n2c(SCC(=O)Nc3ccc(CC)cc3)nnc2n1	21µM*	1%	-5%	?	-3	17µM*	17µM*
O=C1c2ccccc2-c2cccc3cccc1c23	·	?	-2%	-19	-4	·	·
O=c1cc(-c2ccc(O)c(O)c2)oc2cc(O)cc(O)c12	?	?	?	-95*	-11	-27%	?
CC(Cc1ccc(OCC(=O)O)cc1)NCC(O)c1cccc(Cl)c1 (stereo not drawn)	·	·	·	·	0	·	·
COc1cccc(CNc2ccc(F)c(Cl)c2)c1	24µM*	-9%	·	·	-12	11µM*	17µM*
CN(C(=O)Nc1ccc(Cl)c(Cl)c1)c1ccccc1C(=O)O	15µM*	-1%	8%	0	5	?	?
NS(=O)(=O)c1cccc(NC(=O)COc2ccc([N+](=O)[O-])cc2)c1	7.6µM*	3%	9%	2	-1	21µM*	13µM*
CCN(CC)c1ccc(/C=C2\C(=O)N(c3nnc(C)c(=O)[nH]3)N=C2C)cc1	?	60%	3%	-12	-13	?	13µM*
COc1cccc(C2SCC(=O)Nc3c2c(C)nn3-c2ccc(C)c(Cl)c2)c1OC (stereo not drawn)	·	-1%	·	·	-4	·	·
Cc1c(N)cccc1N	-1%	?	-1%	-10	-3	·	·
Cc1nc(SCc2ccc(O)c([N+](=O)[O-])c2)c([N+](=O)[O-])[nH]1	?	-8%	7%	?	0	6%	-2%
SMILES	Tb PFK inh-1	Pin1 inhibitor	Tb PGK inh	PI5P4K alpha inh	PI4K2A inh	Tb PFK KinaseGlo	Tb PFK inh-2
COc1ccc(NC(=O)C(=O)NNC(=O)c2cccs2)cc1	?	?	-2%	-7	-1	-28%	?
Cc1nc2ccc(Cl)cc2c(-c2ccccc2)c1C(=O)O	-9%	-5%	-8%	-1	-10	·	·
COc1cccc(OC)c1-c1nn2c(-c3cc(-c4ccccc4)n[nH]3)nnc2s1	?	?	-12%	-66*	4	-22%	?
Cc1ccc(NC(=O)Cn2sc3nc(C)cc(C)c3c2=O)c(Cl)c1	11µM*	3%	1%	-72*	-1	?	6µM*
O=[N+]([O-])/C=C\c1ccc(N2CCCC2)c(F)c1	?	33%	-8%	5	17	2.4µM*	6µM*
CC(C)NC(=S)NNc1nc2ccccc2s1	?	-4%	0%	-67*	-3	8.5µM*	7.6µM*
Cc1ccccc1NC(=O)CCl	1%	-1%	-11%	-1	0	·	·
N#CCC[C@@H]1CC[C@]2(CCCN(Cc3ccncc3)C2)O1	·	·	·	·	0	·	·
CC(C)(C)n1nnnc1C1CN=C(c2ccccc2)c2cc(Cl)ccc2N1 (stereo not drawn)	·	·	·	·	3	·	·
CCc1ccc(OCC(=O)N2CCN(CCc3ccncc3)CC2)cc1	·	2%	i	·	-2	·	·
COC(=O)C1=C(c2ccccc2OCc2ccccc2)C[C@@H]2CC[C@H]1N2C(=O)NCCN1CCOCC1	0%	-2%	i	-8	6	·	·
O=C(O)c1cc(N2N=C(C(F)(F)F)/C(=C/C=C/c3ccco3)C2=O)ccc1Cl	17µM*	·	?	-93*	-67*	4.8µM*	5.4µM*
COc1ccc(-c2csc(NS(=O)(=O)c3ccc([N+](=O)[O-])cc3)n2)cc1	?	?	-10%	-8	-2	-33%	?
Cc1ccc(C(=O)Nc2nnc(CC(=O)N/N=C/c3ccc(O)c(O)c3)s2)cc1	?	?	?	-58*	-16	-11%	4%
Cc1cccc(CNCCc2ccccc2)n1	0%	-5%	-1%	-16	7	·	·
Cc1oc2cc3oc(=O)c(CCC(=O)N4CCCCC4)c(C)c3cc2c1C	·	5%	-4%	·	-2	·	·
